# In PubChem BioAssay AID652065 (The Scripps Research Institute Molecular Screening Center, 2013):
# The whole screen tested about 4,300 compounds, of which about 3,000 (70%) were called active.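 How the source made its calls: active means inhibition above a per-plate cutoff, the mean inhibition of sample wells plus 3 SD (cut at about 35% in these data); inactive means the rest.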 So high a share suggests a set chosen from earlier hits. Only a sample is shown.
# Experiment: small molecules binding CAG repeat RNA – biochemical, fluorescence, confirmation (AID 652065);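 further: loss of TO-PRO-1 fluorescence as compound displaces dye from 1x1 AA loop RNA; 0% = DMSO only wells and 100% = 100 µM mitoxantrone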
# Conditions: r(CAG) RNA repeat, TO-PRO-1 dye displacement fluorescence; at 3 µM; stronger effect = higher value
row,SMILES,inhibition
1,NC(c1csc(NC(=O)Nc2cccc(C(F)(F)F)c2)n1)C1CCCCC1 (stereo not drawn),24.4% (inactive)
2,Cc1ccc(NC(=O)CC2S/C(=N/N=C3\CCCc4ccccc43)NC2=O)cc1 (stereo not drawn),54.7% (active)
3,Cc1ccc(-n2c(SCC(=O)Nc3ccc(S(=O)(=O)Nc4nccs4)cc3)nnc2-c2ccncc2)cc1,67.3% (active)
4,Cc1ccc2nc(N3C(=O)C(O)=C(C(=O)c4ccco4)C3c3cccc(O)c3)sc2c1 (stereo not drawn),73.8% (active)
5,CCC(C)Cn1c(O)cc2nn(-c3nc4ccccc4s3)c(=O)c-2c1C (stereo not drawn),63.4% (active)
6,O=[N+]([O-])c1cc(Br)c(O)c(/C=N/Nc2nc3ccccc3s2)c1,94.7% (active)
7,Cc1oc2cc([N+](=O)[O-])c(O)c([N+](=O)[O-])c2c1C(=O)c1ccc(Br)cc1,50.2% (active)
8,O=C(N[C@@H](Cc1c[nH]c2ccccc12)C(=O)O)OCC1c2ccccc2-c2ccccc21,63.4% (active)
9,O=C(COc1ccccc1Cl)Nc1ccc(C(=O)c2ccc(C(=O)O)cc2)cc1,27.3% (inactive)
10,COc1cccc(-c2coc3cc4oc(=O)c(CC(=O)O)c(C)c4cc23)c1,42.7% (active)
11,CCOc1ccc(C(=O)Nc2ccc(S(=O)(=O)Nc3cc(C)on3)cc2)cc1,23.1% (inactive)
12,O=C1CC(c2ccccc2)=NN1c1ccc([N+](=O)[O-])cc1,23.7% (inactive)
13,CC(C)c1nc(SCC(=O)Nc2cccc(C(=O)O)c2)c2c3c(sc2n1)CCCC3,61.1% (active)
14,COc1ccccc1C1C(C#N)=C(N)Oc2c1c(-c1ccccc1)nn2-c1ccccc1 (stereo not drawn),30% (inactive)
15,COc1ccc(/C=C/C(=O)c2ccc(NS(=O)(=O)c3ccc(C)cc3)cc2)cc1O,54.9% (active)
16,O=C(Nc1nnc(-c2ccccc2)o1)c1cc(-c2cccs2)nc2ccccc12,68.2% (active)
17,Cc1ccccc1-c1ccc2c(c1)O[C@@H](CN(C)Cc1ccc(C(=O)O)cc1)[C@@H](C)CN([C@H](C)CO)S2(=O)=O,58.3% (active)
18,COc1cc(C2CC(=O)N3CN(Cc4ccccc4)CSC3=C2C#N)ccc1OCc1ccccc1 (stereo not drawn),25.8% (inactive)
19,Cc1ccc(-c2nn(-c3ccccc3)cc2/C=C2\SC(=S)N(CCCCCC(=O)O)C2=O)o1,56% (active)
20,C=CCn1c(=S)[nH]c2scc(-c3ccco3)c2c1=O,27.3% (inactive)
21,CCOc1ccc(-n2c(O)c(/C=N/Nc3nnc(C)c(=O)[nH]3)c3ccccc3c2=O)cc1,52.6% (active)

row,SMILES,inhibition
1,COc1ccc(C(CNC(=O)c2cccc(S(=O)(=O)Nc3ccccc3Cl)c2)N2CCOCC2)cc1 (stereo not drawn),63.9% (active)
2,CCSc1nsc(NC(=O)Nc2cccc(C(C)=O)c2)n1,26.3% (inactive)
3,Cc1ccccc1OCC(=O)Nc1nnc(S(=O)(=O)N2CCCC2)s1,33.1% (inactive)
4,COC(=O)c1sccc1NC(=O)CSc1ccccc1NS(=O)(=O)c1cc(Cl)ccc1Cl,73% (active)
5,N#Cc1ccccc1CN1C(=O)S/C(=C/c2cccn2-c2cccc(C(=O)O)c2)C1=O,63.3% (active)
6,COc1cc(NC(=O)c2ccccc2NS(=O)(=O)c2ccc(Cl)s2)cc(OC)c1,82% (active)
7,CC(Oc1ccc2c(-c3ccccc3)cc(=O)oc2c1)C(=O)NC(Cc1c[nH]c2ccccc12)C(=O)O (stereo not drawn),62.4% (active)
8,Cc1cc(C)cc(OCC(=O)Nc2cc(NC(=O)COc3cc(C)cc(C)c3)cc(C(=O)O)c2)c1,78.6% (active)
9,Cc1cc(C)c2nc(-c3cccnc3)cc(C(=O)Nc3ccc(S(=O)(=O)Nc4onc(C)c4C)cc3)c2c1,83.2% (active)
10,N#CCC(=O)Nc1ccc(C(=O)OCC(=O)Nc2sc3c(c2C#N)CCCC3)cc1,33.2% (inactive)
11,COc1cccc(/C=N/Nc2ccc(S(=O)(=O)Nc3ccccc3C(=O)O)cc2[N+](=O)[O-])c1O,93.9% (active)
12,CC[C@@H](C)[C@H](NC(=O)CCc1c(C)c2cc3c4c(oc3c(C)c2oc1=O)CCCC4)C(=O)O,52.4% (active)
13,Nc1[nH]c(=S)nc2nc(-c3ccccc3)c(-c3ccccc3)nc12,15.6% (inactive)
14,CC(Oc1ccc2ccccc2c1)C(=O)NNC(=S)NC(=O)c1ccco1 (stereo not drawn),42.4% (active)
15,O=C(O)c1ccccc1/C=N/Nc1ccc(S(=O)(=O)Nc2ccc(Cl)cc2)cc1[N+](=O)[O-],63.4% (active)
16,Nc1cccc(-c2cc(-c3ccccc3)nc(-c3cccc(N)c3)n2)c1,21.8% (inactive)
17,Fc1cccc(Cc2c(-c3cccc(Cl)c3)nc3ccc(Br)cn23)c1,40.3% (active)
18,CC(C)c1ccc(CC(=O)N2CCC2(C)C(=O)NS(=O)(=O)c2ccc(C(C)(C)C)cc2)cc1 (stereo not drawn),70.7% (active)
19,Cc1ccc(C(=O)Oc2coc(CSc3nnc(NC(=O)c4cccs4)s3)cc2=O)cc1C,60.6% (active)
20,N#Cc1c(-c2ccccc2)nc(SCc2cccc(C(F)(F)F)c2)[nH]c1=O,80.3% (active)
21,COc1ccc(C(=O)Nc2cccc(/C=C(/CCC(=O)O)c3nc4ccccc4s3)c2)cc1,72.8% (active)

row,SMILES,inhibition
1,CCOC(=O)C1Nc2ccc(C(F)(F)F)cc2C2C=CCC12 (stereo not drawn),18.9% (inactive)
2,COc1ccc(Cl)cc1-n1c(=S)sc2c(=O)n(-c3ccc(F)cc3)c(SCC(=O)O)nc21,28.9% (inactive)
3,Cc1ccc(NC(=O)Nc2nnc(-c3ccncc3)s2)cc1,25.5% (inactive)
4,Cc1ccc(-c2csc(C(C#N)=C(O)CN3CCN(C(=O)c4ccco4)CC3)n2)cc1,60.2% (active)
5,CCOc1cc(C(=O)Nc2ccc(S(=O)(=O)Nc3cnc4ccccc4n3)cc2)cc(OCC)c1OCC,66.4% (active)
6,O=C(Nc1nncs1)c1ccccc1NS(=O)(=O)c1cccs1,30.2% (inactive)
7,Cc1ccc(Nc2nc(-c3ccc(O)cc3O)cs2)nc1,23.4% (inactive)
8,Cc1cc(C(=O)N/N=C/c2ccc(O)c([N+](=O)[O-])c2)c(C)n1-c1ccc(F)cc1,42.6% (active)
9,Cc1ccc(NC(=S)NNC(=O)CSc2nnc(SCc3ccccc3Cl)s2)cc1,48.4% (active)
10,O=C(CCc1ccccc1Cl)Nc1ccc(S(=O)(=O)Nc2nccs2)cc1,39.1% (active)
11,O=C(O)c1cccc(NC(=O)c2cc(-c3cccc(Cl)c3)nc3ccccc23)c1,46.1% (active)
12,CCn1c(SCC(=O)Nc2ccc(S(=O)(=O)Nc3onc(C)c3C)cc2)nnc1-c1ccccc1,22% (inactive)
13,CN(C)S(=O)(=O)c1cccc(-c2nn(-c3ccccc3)cc2/C=C2\SC(=S)N(CC(=O)O)C2=O)c1,88.1% (active)
14,CCOC(=O)c1csc(NC(=O)Nc2cccc(OC)c2)n1,29.9% (inactive)
15,NC(=O)c1c(Nc2nc3c(F)cccc3s2)sc2c1CCCC2,39.3% (active)
16,Cc1ccc(Cn2c(SCC(=O)N/N=C/c3ccccc3OCC(=O)O)nc3ccccc32)cc1,65.5% (active)
17,Cc1ccc(CNC(=O)C2CCN(S(=O)(=O)c3ccc4nc5c(c(C(=O)O)c4c3)CC(C)CC5)CC2)cc1 (stereo not drawn),36.4% (active)
18,COC(=O)c1sc(-c2ccc(C(C)(C)C)cc2)cc1NC(=O)/C=C/C(=O)O,80% (active)
19,Cc1cccc(OCC(=O)Nc2ccc(C(=O)O)cc2NC(=O)COc2cccc(C)c2)c1,44.8% (active)
20,CCc1nnc(NS(=O)(=O)c2ccc(NC(=S)NC(=O)c3cccs3)cc2)s1,46.7% (active)
21,COc1cc(OC)c(S(=O)(=O)Nc2ccccc2C(=O)O)cc1S(=O)(=O)Nc1ccccc1C(=O)O,39.9% (active)

row,SMILES,inhibition
1,O=C(O)c1ccc2c(c1)C(=O)N(c1ccc(/C=C/C(=O)c3ccccc3)cc1)C2=O,65.3% (active)
2,O=C(c1cccnc1)N(c1cc2sc(=O)oc2c2ccccc12)S(=O)(=O)c1ccccc1,57.6% (active)
3,CCOc1cc(C)ccc1OCc1nnc(SCC(=O)Nc2cccc(C(=O)O)c2)n1-c1ccccc1,41.2% (active)
4,O=C(Nc1nc(-c2ccco2)c(-c2ccco2)s1)c1ccco1,34.7% (active)
5,CCOc1cc(/C=C(\C#N)c2nc(-c3cccs3)c(NC(C)=O)s2)ccc1O,40.4% (active)
6,N#Cc1c(-c2ccccc2)cc(-c2ccccc2)nc1SCC(=O)O,44.6% (active)
7,CC(C)(C)C1C/C(=C/c2ccco2)C(=O)/C(=C/c2ccco2)C1 (stereo not drawn),44.2% (active)
8,Cc1nnc(NC(=O)Nc2ccc(Cl)c(Cl)c2)s1,24.5% (inactive)
9,O=C(O)c1[nH]c2ccccc2c1C(c1cccc(O)c1)c1c(C(=O)O)[nH]c2ccccc12,38.5% (active)
10,COc1ccc(OCC(=O)Nc2nnc(-c3ccco3)s2)cc1,12.6% (inactive)
11,Cc1oc2c(F)c(F)c(F)c(F)c2c1S(=O)(=O)Nc1cccc(C(F)(F)F)c1,44.5% (active)
12,Cc1ccc(C(C)C)c(OCCSc2nc3ccccc3n2CC(=O)O)c1,50.3% (active)
13,CCCOc1ccc(Cn2c(O)cc(=O)[nH]c2=O)cc1,18.4% (inactive)
14,Cc1cc(F)ccc1S(=O)(=O)Nc1ncnc2scc(-c3ccc(F)cc3)c12,70.8% (active)
15,O=C(CCCN1C(=O)/C(=C\c2ccco2)SC1=S)Nc1cccc2ccccc12,17% (inactive)
16,O=C(Nc1ccccc1)Nc1nnc(COc2ccccc2F)s1,42.2% (active)
17,COc1ccc(OC)c(NC(=O)CSc2nc(-c3ccccc3)cc(=O)[nH]2)c1,24.5% (inactive)
18,CCc1ccc(OC(C)C(=O)Nc2ccc(S(=O)(=O)Nc3cc(C)on3)cc2)cc1 (stereo not drawn),26.1% (inactive)
19,CCCc1ccc(OCC(=O)NNC(=S)NC(=O)c2ccco2)cc1,56.7% (active)
20,Cc1ccc(-n2c(SCC(=O)Nc3ccc(S(=O)(=O)Nc4nccs4)cc3)nnc2-c2ccccn2)cc1,60.6% (active)
